Assay results published in ChEMBL document CHEMBL3988442, “University of Dundee, Small-Polar-MMV Screening Library” (2021).
Among all 48,000 compounds or so, about 13,000 (27%) showed an effect of 50% or more. Some of the results follow.

Each compound was assayed on Wolbachia pipientis (assay: Anti-Wolbachia Cell-Based Screen). Details: 5 µM.
Assay type: functional
Design: scale not given: in the data most compounds retested in dose-response had high values

| SMILES | Percent Effect [%] |
| --- | --- |
| CCc1cc(NC2CCS(=O)(=O)CC2)nc(N2CCCCC2)n1 | -3.09 |
| Cn1c(C(N)=O)cc2c1CN(C(=O)C1CCCN(C3CCCC3)C1)CC2 (configuration not stated) | -3.385 |
| Cc1[nH]ccc1C(=O)N1C[C@H]2CC[C@@H]1CN(S(=O)(=O)N(C)C)C2 | -3.55 |
| O=C(O)C(F)(F)F.O=c1ccc2c(n1CC1CC1)CCC(NCc1cccs1)C2 (configuration not stated) | 108.8 |
| Fc1cccc(N2CCCC3(CN(Cc4ccccn4)CCO3)C2)c1.O=C(O)C(F)(F)F.O=C(O)C(F)(F)F.O=C(O)C(F)(F)F (configuration not stated) | -3.088 |
| O=C(Nc1ccc(-c2ccccc2)cc1)N1C[C@@H]2CNC[C@]2(C(=O)O)C1 | 6.586 |
| CCOc1cc([C@@H]2N[C@H](c3nccs3)Cc3ccsc32)ccc1OC | 100.4 |
| CCN1CCCC(c2c(-c3ccccc3)ncn2CC(N)=O)C1 (configuration not stated) | 0.7504 |
| N#Cc1cc(C(F)(F)F)ccc1NCC1CCS(=O)(=O)CC1 | -17.13 |
| CCn1nc(CC(C)C)cc1C(=O)N1CC[C@@H](O)C1 | -2.224 |
| NC(=O)c1ccccc1Oc1cnc(C2CCCN2)cn1 (configuration not stated) | 134.2 |
| CS(=O)(=O)c1ccc(CNC2CCCN(c3cccnn3)C2)cc1 (configuration not stated) | 6.689 |
| Cc1ccc(C2CN(Cc3cnc(-c4ccccn4)s3)CCO2)o1 (configuration not stated) | 1.384 |
| Oc1nc(N2CCOCC2)nc2c1CCN(Cc1cccc(F)c1)CC2 | 117 |
| NC(=O)CN1CCC(NC(=O)COc2ccc(Cl)c(Cl)c2)CC1 | 99.17 |
| Cc1nc(N(C)C)cc(C2(C)CCNCC2)n1 | 111 |
| Cc1nc(CNC(=O)NCC(O)c2ccc(F)cc2F)cs1 (configuration not stated) | -3.131 |
| Cc1ccc(C(=O)N2CC[C@H]3[C@@H]2CCC(=O)N3c2ccccc2)cn1.O=C(O)C(F)(F)F | -18.98 |
| CN(C)Cc1cc(C2CCN(C(=O)C3CC34CCC4)CC2)nn1C.Cl (configuration not stated) | 106.1 |
| NC(=O)C1CCN(C(=O)CCSCc2ccc(Cl)c(Cl)c2)CC1 | 148.4 |
| COc1ccc(CN2C[C@@H](F)[C@@H](OCc3nc4ccccc4[nH]3)C2)cn1 | -8.557 |
| Cc1noc(CCNC(=O)c2ccc(Br)c(S(=O)(=O)N(C)C)c2)n1 | 13.21 |
| CCc1noc(CNc2nc(-c3cccnc3)nc3c2CCNCC3)n1 | 3.724 |
| COCCN1CCc2ncc(CN(C)C)n2CC1 | -10.98 |
| COc1ccccc1OC1(C(=O)O)CCN(c2nc(C)cnc2C)CC1 | -31.32 |
| Cc1csc([C@@H]2C[C@@H]3CCN(C(=O)c4cnccn4)C[C@H]3O2)n1 | -0.1445 |

| SMILES | Percent Effect [%] |
| --- | --- |
| O=C(O)C(F)(F)F.O=C(O)C(F)(F)F.O=C(O)c1cc2c(nc1N1CCCC1)CCN(C1CCOCC1)CC2 | -7.138 |
| CCS(=O)(=O)N1CCOC2(CCCN(c3ccc(C)nn3)C2)C1.O=C(O)C(F)(F)F (configuration not stated) | 0.7716 |
| CC(C)C(=O)NCc1ccc(N(C)C)cc1 | 131.8 |
| CN1CCN(CCO)C(=O)C12CCN(c1nccs1)CC2 | 3.933 |
| NC(=O)CN1C(=O)CO[C@H]2CN(Cc3ccc(Cl)cc3)C[C@H]21 | -3.813 |
| Cc1cccc(NC(=O)N2CCN(Cc3nnc(C(C)C)o3)CC2)c1 | -19.75 |
| N#CC1COCCN1C(=O)c1ccc2[nH]cnc2c1 (configuration not stated) | 108.9 |
| Cc1nc(C)n(C2CCCN(C(=O)COc3ccccc3)C2)n1 (configuration not stated) | 133.2 |
| CSCCC(NC(=O)c1ccc2ccccc2n1)C(=O)NC(C)C (configuration not stated) | 0.7963 |
| COc1ncccc1CN1CCc2[nH]nc(C(=O)N3CCCC3C)c2C1.O=C(O)C(F)(F)F.O=C(O)C(F)(F)F (configuration not stated) | 4.676 |
| CC(C)n1cc(CN2CCCN(C(=O)c3cc(Cl)c[nH]3)CC2)cn1 | 1.101 |
| O=C(CCc1cccs1)N1CCC(Nc2cccnn2)CC1 | -8.369 |
| CN(C(=O)CNCCn1cccn1)C1(C#N)CCCCC1 | -7.323 |
| CC(O)CN1CCN(C(=O)c2ccc3c(c2)COC3)CC1 (configuration not stated) | -5.873 |
| Cc1ccc(N2CC[C@@H]3O[C@@H](c4ccncn4)C[C@H]3C2)nn1 | 17.26 |
| COc1ccc(C(=O)N2CCO[C@H]3[C@H](OCC4CC4)CC[C@@H]32)cc1F | -4.788 |
| CO[C@H]1CCN(c2nnc(C)s2)C[C@@H]1Cc1cccc(C)c1.O=C(O)C(F)(F)F | 71.03 |
| CS(=O)(=O)CCNCc1ccc(OCc2ccccn2)cc1 | -3.882 |
| CCc1nn(C)c(Cl)c1CN1CCCC2(C1)CN(C)C(=O)O2 (configuration not stated) | 101.8 |
| CC(=O)C(Cc1ccccc1)NC(=O)CSc1nncn1C (configuration not stated) | 8.647 |
| COC(=O)C(NC(=O)C1CCC1)c1cc(F)ccc1F (configuration not stated) | 101.8 |
| Cc1occc1C(=O)N1C[C@@H](C(=O)N2CCCCO2)C[C@H]2OCC[C@H]21 | -3.518 |
| O=C(NCC1CCOCC1)c1cc(-c2cccnc2)c2cnccc2n1 | 94.41 |
| COc1cc(CO)ccc1OCc1nc(C(C)C)no1 | -5.276 |
| COCc1cc(NCCc2ccc(F)cc2)n2nccc2n1 | -0.9559 |
| Cc1ccc(C(=O)OC(C)Cn2cccn2)c(=O)[nH]1 (configuration not stated) | -0.638 |

| SMILES | Percent Effect [%] |
| --- | --- |
| C[C@H]1CN(CC2CCOCC2)C[C@@]12CCN(Cc1cccnc1)C2=O.O=C(O)C(F)(F)F.O=C(O)C(F)(F)F | 107.6 |
| O=C(c1ccc2cccc(F)c2n1)N1CCN(CCn2cccc2)CC1 | 4.444 |
| O=S(=O)(CCNCc1cc(O)c2cc(F)ccc2n1)N1CCCC1 | -19.62 |
| CSCCC(=O)NCc1cc2n(n1)CCCN(C1CCCCC1)C2 | 170.8 |
| CC(C)Cc1cn(C2CCN(C(C)CC3CC3)CC2)nn1 (configuration not stated) | 4.944 |
| CN(C)CC(=O)N1CCOC2(CCCN(c3ncccc3F)C2)C1.O=C(O)C(F)(F)F.O=C(O)C(F)(F)F (configuration not stated) | 6.33 |
| O=C1N(CCc2ccccc2)CCCC1(O)CNCc1ccc(F)cc1 (configuration not stated) | 10.95 |
| Cc1cc(=O)[nH]c(=O)n1Cc1ccccc1 | -6.606 |
| Cn1nc(CN2CCCCC2)c2c1CN(Cc1ccoc1)C2.O=C(O)C(F)(F)F.O=C(O)C(F)(F)F | -5.276 |
| O=C(O)C(F)(F)F.O=S(=O)(C1CC1)N1CC[C@@H](OCC2CC2)[C@@H]1Cc1ccncc1 | -7.9 |
| CC(C)(C)n1ncc2c(=O)[nH]c(N3CCN(CCO)CC3)nc21 | 1.466 |
| O=C(N1CCCC(n2cncn2)C1)C1(c2cccc(F)c2)CCCC1 (configuration not stated) | 112.9 |
| CN(C)S(=O)(=O)N1CCC(c2nnc(C(F)(F)F)o2)CC1 | 9.522 |
| CCOC(=O)N(C)C1CCN(Cc2csc(C)n2)CC1 | -9.858 |
| CN1CCN(C(=O)[C@@H]2C[C@@H]3CCN(c4cccc(F)c4)C[C@H]3O2)CC1 | 96.73 |
| Cn1ncc2c1C(COCC1CC1)CN(Cc1cccnc1)C2 (configuration not stated) | -4.691 |
| Cc1nc(C(=O)N(CC(=O)N(C)C)CC(F)(F)F)c2ccccn12 | 1.81 |
| CC(CNC(=O)N1CCN(CC(F)F)CC1)Cc1cccs1 (configuration not stated) | 5.816 |
| CO[C@H]1CN(S(=O)(=O)c2ccc(C)cc2)C[C@@]12CCCO2 | 89.74 |
| O=C(C1=CCCC1)N1C[C@H]2CCC[C@@]2(COCc2ccncc2)C1.O=C(O)C(F)(F)F | 12.49 |
| CC1(C(N)=O)CN(CC2CCOCC2)CCO1 (configuration not stated) | 88.24 |
| NC(=O)CCn1ccc(NCc2cc(F)ccc2Br)n1 | -14.37 |
| COc1cccc(CNC(=O)CCNS(=O)(=O)c2ccc(C)cc2)c1 | 91.68 |
| N#Cc1ccc(OC2CCN(CC(=O)NCC(F)(F)F)CC2)cc1 | 6.533 |
| COc1ccccc1-n1c(CC(C)C)nnc1SCC(=O)O | -51.76 |
